# Where “and” joins values, the source holds several entries; their conditions need not be identical. Equal entries are not always repeated. The panel holds about 83,000 compounds, 20% with a hit somewhere; the sample as a whole holds those more often.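 Testing used 96-well plates and a 48-hour single-concentration exposure. Example: -40 means 40% of the starting cells died.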 A number with no mark means an inactive call. Calls of active or inactive are those of the source.
# Test system: COLO 205 colon
# Assay: NCI-60 one-dose screen, 48 h (100 = growth as untreated, 0 = no growth, -100 = all killed)
# Settings: 0.01 µM
# Method: Cells are grown in 96 well plates and exposed to the test compound for 48 hours. Compounds are tested at a single concentration, which is 10^-5 M for most compounds. The reported endpoint is percent growth (GI% or GIPRCNT), where numbers from 0 - 100% represent growth inhibition, and numbers from -100% - 0 represent cell death. For example, a value of 40 represents 60% growth inhibition. A value of 0 means no net growth occurred over the course of the experiment. A value of -40 indicates 40% of cells at the beginning of the experiment died by the end of the experiment. A value of -100 means all cells are dead at the end of the experiment.
# NCI-60 Human Tumor Cell Lines Screen was performed using the standard one-dose NCI protocol, which is described in more detail at https://dtp.cancer.gov/discovery_development/nci-60/default.htm.
# Compounds with GIPRCNT values below 10 were considered active. Activity score was based on GIPRCNT using the following formula: […]
# Score is 0 for GIPRCNT values of 100 or above, 50 for GIPRCNT values of 0, and 100 for GIPRCNT values of -100.
row,Structure (SMILES),growth
1,CC(=O)O[C@H]1C(=O)[C@@]2(C)[C@H]([C@H](OC(=O)c3ccccc3)[C@]3(O)C[C@H](OC(=O)[C@H](O)[C@@H](NC(=O)c4ccccc4)c4ccccc4)C(C)=C1C3(C)C)[C@]1(OC(C)=O)CO[C@@H]1C[C@@H]2O,13.4%

# Same assay, conditions: 2.5 µM
row,Structure (SMILES),growth
1,CC(=O)O[C@H]1C(=O)[C@@]2(C)[C@H]([C@H](OC(=O)c3ccccc3)[C@]3(O)C[C@H](OC(=O)[C@H](O)[C@@H](NC(=O)c4ccccc4)c4ccccc4)C(C)=C1C3(C)C)[C@]1(OC(C)=O)CO[C@@H]1C[C@@H]2O,-54.6% (active)

# Same assay, conditions: 5 µM
row,Structure (SMILES),growth
1,CC(=O)O[C@H]1C(=O)[C@@]2(C)[C@H]([C@H](OC(=O)c3ccccc3)[C@]3(O)C[C@H](OC(=O)[C@H](O)[C@@H](NC(=O)c4ccccc4)c4ccccc4)C(C)=C1C3(C)C)[C@]1(OC(C)=O)CO[C@@H]1C[C@@H]2O,-47.9% (active)

# Same assay, conditions: 10 µM
row,Structure (SMILES),growth
1,NCc1c(O)ccc2ccccc12,105%
2,N#CC(=C1C=CC(=NO)C=C1)c1ccccc1,30.4%
3,Cn1c2nc3ccccc3c-2nc2ccccc21,86.7% and 83.9%
4,N#C/C(=C/N1C(=O)/C(=C/c2ccc([N+](=O)[O-])cc2)SC1=S)c1nc2ccccc2s1,90.3%
5,Cc1cc(C)c(N2C(=O)CC(Sc3ccccc3N)C2=O)c(C)c1 (stereo not given),84.8%
6,O=C1C(Cl)=C(Cl)C(Cl)(Cl)C(Cl)C1(Cl)Cl (stereo not given),105%
7,S=P(N1CC1)(N1CC1)N1CC1,106% and 121%
8,O=[N+]([O-])c1cc(S(=O)(=O)Nc2ccccc2)ccc1Cl,119%
9,CC(=O)O[C@H]1C(=O)[C@@]2(C)[C@H]([C@H](OC(=O)c3ccccc3)[C@]3(O)C[C@H](OC(=O)[C@H](O)[C@@H](NC(=O)c4ccccc4)c4ccccc4)C(C)=C1C3(C)C)[C@]1(OC(C)=O)CO[C@@H]1C[C@@H]2O,9.93% (active) and -37.3% (active)
10,CCOC(=O)[C@]1(Br)CC[C@@]1(Br)C(=O)OCC,116%
11,Cc1c(-c2ccccc2)[nH]c2ccccc12,115%
12,CC1CCC2(C(=O)O)CCC3(C)C(=CCC4C5(C)CC(O)C(O)C(C)(CO)C5C(O)CC43C)C2C1C (stereo not given),112%
13,COc1ccc(C(C#N)=C2C=CC(=NO)C=C2)cc1,127%
14,Cn1ncc2cc3c(Nc4ccc(Cl)cc4)cccc3nc21,96.1%
15,Cc1cc(O)c2c(c1O)C(=O)C13C(=C2O)C(=O)C2C(O)C1C1C(O)C3C(=O)C3=C(O)c4c(O)cc(C)c(O)c4C(=O)C321 (stereo not given),-30.4% (active)
16,CC[C@@]1(OC(=O)CN(C)C)C(=O)OCc2c1cc1n(c2=O)Cc2cc3c(N)cccc3nc2-1,17.5%
17,S=C1SCN(CCc2ccccc2)CN1CCc1ccccc1,99.2%
18,COc1ccc(N)c2c1C(=O)c1ccccc1C2=O,111%

row,Structure (SMILES),growth
1,Nc1nc(N)c2cc(Sc3ccc4ccccc4c3)ccc2n1,-71.6% (active)
2,C=C1N(C)c2ccc(Cl)cc2C1(C)C,23.7%
3,COc1ccc2oc(-c3ccc(Cl)cc3)c(N3CCN(C)CC3)c2c1,-72.5% (active)
4,COc1cccc(C(c2cc3c(cc2O)OCO3)N2CCOCC2)c1OC (stereo not given),111%
5,CN(CC(=O)O)c1ccc(/C=C/c2ccnc3ccccc23)cc1,91.2%
6,CN(C)CCNc1cccc2sc3ccc(O)cc3c(=O)c12,34.9%
7,CN(C)c1ccc(/C=C/c2ccnc3ccccc23)cc1N,62.9%
8,O=S(=O)(c1cc(Cl)ccc1O)c1cc(Cl)ccc1O,105%
9,O=Nc1ccc(Nc2ccccc2)cc1,105%
10,O=C1c2cccc3cc([N+](=O)[O-])cc(c23)C(=O)N1CCN1CCCC1,-13.8% (active)
11,Cc1cc(N=C2C=CC(=[N+](C)C)C=C2)c(N)cc1N,95.8%
12,O=C1c2ccccc2CCC1(Br)Br,-68.2% (active)
13,O=C(NC(=S)Nc1ccccn1)c1ccccc1,101%
14,CCC(=O)Oc1ccc(/C=N/NC(N)=S)nc1,79.5%
15,O=C1C=CC(=O)N1c1ccc(N2C(=O)C=CC2=O)cc1,95.2%
16,O=c1[nH]cc(/C=N\Nc2ccccc2)c(=O)[nH]1,67.9%
17,COc1ccc2c(c1)[nH]c1c(/C=C/c3ccccc3)nccc12,14.4%
18,O=C(CNS(=O)(=O)Cc1ccccc1)NNc1ccccc1,75.2%

# Same assay, conditions: 100 µM
row,Structure (SMILES),growth
1,S=P(N1CC1)(N1CC1)N1CC1,78.6%
